Drawing on PubChem BioAssay AID651815 (National Center for Advancing Translational Sciences (NCATS), 2012), this text covers Potency for 60 compounds.

Among all 2,100 compounds or so, about 1,100 (52%) were called active. Inconclusive results (about 29%) are left out. Calls follow the shape of the dose curve; as a rule, active = well fitted inhibition curve with a large enough effect; inconclusive = small, poorly fitted or top-dose-only effect; inactive = no such curve, though single readings can be large or run the other way. So high a share suggests a set chosen from earlier hits. This is one part of the list.
Potency is read from the fitted curve at half-maximal effect.

DNA dC->dU-editing enzyme APOBEC-3F (Homo sapiens), sequence (Q8IUX4 whole entry, looked up): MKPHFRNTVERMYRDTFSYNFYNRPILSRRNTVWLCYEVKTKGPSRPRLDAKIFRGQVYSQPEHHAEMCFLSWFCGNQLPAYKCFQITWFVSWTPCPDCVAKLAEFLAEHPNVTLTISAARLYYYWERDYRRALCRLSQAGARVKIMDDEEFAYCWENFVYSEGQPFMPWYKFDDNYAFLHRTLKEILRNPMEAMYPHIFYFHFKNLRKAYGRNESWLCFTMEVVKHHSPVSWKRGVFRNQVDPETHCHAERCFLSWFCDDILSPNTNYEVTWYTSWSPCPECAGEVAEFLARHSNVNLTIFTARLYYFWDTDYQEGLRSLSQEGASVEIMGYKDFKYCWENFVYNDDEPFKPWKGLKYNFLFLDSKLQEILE

The target in this test is DNA dC->dU-editing enzyme APOBEC-3F (Homo sapiens) (UniProt Q8IUX4). Kind of test: qHTS for inhibitors of Vif-A3F interactions: Cherry picks counterscreen. Also: nearly all actives have a fitted effect of over 65% in size. The following applies: HeLa A3F-eYFP/Vif cells, eYFP fluorescence, 24 h; series mostly up to 46.1 µM. Summed up:
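HeLa cells stably expressing A3F-eYFP and Vif, cultured overnight, then treated 24 h at 37 degrees C with compounds at several concentrations; yellow fluorescence (488 nm Ex/500-530 nm Em) imaged on Acumen; MG132 positive control.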
On the technique in general: qHTS replaces the single test concentration by a dilution series.
In the case of `C=CCNC(=S)N/N=C(\C)c1ccc(OC)cc1`, the Potency result was “inactive”.

In the case of `COc1cc(/C=C/c2ccnc3ccccc23)ccc1N(C)C`, the Potency is 23.1 µM (active).

In the case of `Cc1nonc1NC(=O)CSc1nc2c(C)cccc2cc1C#N`, the Potency is 16.4 µM (active).

On to `CN(C)c1ccc(/C=N/NC(=O)c2ccccc2Cl)cc1`, for which the Potency is 3.53 µM (active).

As for `CN1/C(=C\C=C(/C#N)C(=O)Nc2ccc(Cl)cc2)C(C)(C)c2ccccc21`, the Potency was 5.59 µM (active).

As to `COc1cccc(N=C2NC(=O)/C(=C/c3cc([N+](=O)[O-])ccc3O)S2)c1`, the Potency result is “inactive”.

`COc1cccc(-c2ccc3c(N)c(C(=O)c4ccc(Cl)cc4)sc3n2)c1`: the Potency was 16.4 µM (active).

On to `CCOc1cc(C(=O)NN=C2CCCC2)cc(OCC)c1OCC`, for which the Potency result was “inactive”.

For the compound `COc1ccc(OC)c(CNc2nc3ccc(C)cc3n3nnnc23)c1`, the Potency is 8.2 µM (active).

For `COCCNC(=O)C(=O)Nc1ccc2c(c1)N(S(=O)(=O)c1cccs1)CCC2`, the Potency was 2.23 µM (active).

On to `Cc1ccc(C=NNC(=O)c2cc(-c3cccnc3)nc3ccccc23)o1`, for which the Potency was 8.86 µM (active).

`N#Cc1c(C(F)(F)F)cc(-c2ccccc2)nc1SCc1nc(N)nc(N2CCOCC2)n1`: the Potency is 16.4 µM (active).

Turning to `C=CCSc1nc2sc3c(c2c(=O)n1CC)CCC3`, the Potency entry is “inactive”.

Regarding `O=C(c1cc(-c2ccncc2)nc2ccccc12)N1CCN(c2ccccn2)CC1`, the Potency was 6.27 µM (active).

Regarding `N#C/C(=C\c1cccc(O)c1)c1nc2ccccc2o1`, the Potency is 7.9 µM (active).

Take `N#C/C(=C/c1ccc(N2CCCCCC2)o1)c1ccc(Cl)cc1`: the Potency is 3.66 µM (active).

On to `COc1cc(OC)c(OC)cc1/C=C1\Oc2cc(OCC(=O)N3Cc4ccccc4C[C@H]3C(=O)O)ccc2C1=O`, for which the Potency is 1.84 µM (active).

Turning to `COc1cc(OC)cc(C(=O)N2CC(=O)Nc3ccccc32)c1`, the Potency is 1.25 µM (active).

With `Nc1c(C(=O)c2ccccc2)sc2snc(SCC(=O)c3ccccc3)c12`, the Potency was 15.8 µM (active).

Take `CCC(=O)Nc1ccccc1-c1nc2ccccc2n(C(C)C(=O)Nc2ccc(OC)cc2)c1=O` (stereo not given): the Potency is 16.4 µM (active).

In the case of `CN(C)c1ccc(/C=C/c2cc(N(C)C)nc3ccccc23)cc1`, the Potency was 8.2 µM (active).

With `Cc1cccc(N2CCN(C(=O)c3cccc(N4CCCC4=O)c3)C(C)C2)c1` (stereo not given), the Potency is 6.27 µM (active).

Consider `COc1ccc(/C=N/NC(=O)c2[nH]nc3c2CCc2ccccc2-3)cc1OC`, for which the Potency was 4.98 µM (active).

With `CCOC(=O)/C(C#N)=C\C=C1C=CN(C)C=C1`, the Potency result is “inactive”.

As to `CC1CC(C)(C)Nc2ccc(OC(=O)c3ccco3)cc21` (stereo not given), the Potency is 18.4 µM (active).

As for `Cc1cccc(CSc2cccc3cccnc23)c1`, the Potency result was “inactive”.

Take `Cc1ccc2nc(/C(C#N)=C\c3ccc(OC(=O)c4cccs4)cc3)[nH]c2c1`: the Potency is 8.86 µM (active).

As for `C(=C/c1nccc2c1[nH]c1ccccc12)/c1ccc2c(c1)OCO2`, the Potency entry was “inactive”.

In the case of `O=C(c1[nH]c(C(F)(F)F)nc1-c1ccccc1)N1CCN(c2cccc(C(F)(F)F)n2)CC1`, the Potency is 2.8 µM (active).

As to `Cc1ccc2[nH]c(C)c(/C=C/c3cc[n+](C)cc3)c2c1`, the Potency is 1.77 µM (active).

Consider `C=CCOc1ccc2nc(NC(=O)OC)[nH]c2c1`, for which the Potency is 2.5 µM (active).

For `Cc1ccc(-c2cn3nc(-c4ccccc4)c(-c4ccccc4)nc3n2)cc1`, the Potency is 18.4 µM (active).

Regarding `CC(=O)N/N=C/c1cc(C(C)C)cc(/C=N/NC(C)=O)c1O`, the Potency result is “inactive”.

On to `CCCCCCc1cc2cc(-c3nnc(-c4ccccc4O)o3)c(=O)oc2cc1O`, for which the Potency entry is “inactive”.

Take `COc1ccc(OCCCC(=O)N2CCN(S(=O)(=O)c3cccc(F)c3)CC2)cc1`: the Potency entry is “inactive”.

With `COc1ccccc1/C=N/NC(=O)c1cc2c(OC)c(OC)ccc2[nH]1`, the Potency was 9.94 µM (active).

With `COc1ccccc1-c1nnc2sc(-c3cc4ccccc4o3)nn12`, the Potency was 5.59 µM (active).

Consider `O=c1c2cc3ccccc3n2cnn1Cc1ccccc1F`, for which the Potency is 14 µM (active).

As to `Cc1cc(C)c2nccc(/C=C/c3ccc(N(C)C)cc3)c2c1`, the Potency was 13 µM (active).

On to `Cc1ccc(NC(=S)N/N=C2\CCCCC2C)cc1` (stereo not given), for which the Potency entry is “inactive”.

Turning to `Nc1nonc1-c1nc2ccccc2n1Cc1ccc(F)cc1`, the Potency is 8.86 µM (active).

In the case of `COC(=O)c1ccc(Oc2cc(C)nc(SC)n2)cc1`, the Potency is 2.8 µM (active).

As to `Cc1c(C(=O)OC2CCCCC2)[nH]c2c1C(=O)CC(c1ccccc1Cl)C2` (stereo not given), the Potency is 2.06 µM (active).

As for `CCS(=O)(=O)N1N=C(c2cccc(NS(C)(=O)=O)c2)CC1c1ccc(C)cc1` (stereo not given), the Potency is 18.4 µM (active).

With `Cc1ccc(CN(C(=O)c2ccccc2F)c2ccccn2)o1`, the Potency result was “inactive”.

Take `O=C(CSc1nc2ccc(Nc3nc(N4CCOCC4)nc(N4CCOCC4)n3)cc2s1)Nc1ccccc1F`: the Potency was 20.6 µM (active).

With `Cc1cccc(N2CCN(Cc3cn(C)nc3-c3ccccc3F)CC2)n1`, the Potency was 6.27 µM (active).

As for `Cc1ccc2nc(/C(C#N)=C\c3ccc([N+](=O)[O-])o3)[nH]c2c1`, the Potency is 10.3 µM (active).

For `O=c1[nH]cnc2n[nH]nc12`, the Potency was 10.3 µM (active).

For `COc1cc2c3nnc(-c4ccc(F)cc4)c-3cn(Cc3ccccc3F)c2cc1OC`, the Potency is 16.4 µM (active).

On to `Cc1c2ccccc2nc2c(F)c(NC(C)C)c(F)c(F)c12`, for which the Potency is 6.51 µM (active).

For the compound `CC(C)(C)c1ccc(C(=O)C[n+]2cccc3cc(Cl)ccc32)cc1`, the Potency was 18.4 µM (active).

Take `COc1ccccc1CCC(=O)Nc1ccc2c(c1)c(=O)n(C)n2Cc1ccc(F)cc1`: the Potency was 15.8 µM (active).

Take `CN(C)c1ccc2nc3c(=O)[nH]c(=O)nc-3n(CC(O)C(O)C(O)CO)c2c1` (stereo not given): the Potency is 6.51 µM (active).

In the case of `CC1(C(=O)NCc2ccco2)Cc2c(-c3cccc(C(N)=O)c3)ccnc2O1` (stereo not given), the Potency is 14 µM (active).

For the compound `O=c1[nH]c2cc(Br)cnc2nc1/C=C(\O)c1ccc(F)cc1`, the Potency was 18.4 µM (active).

For `O=Cc1s/c(=N\S(=O)(=O)c2ccccc2)n(CCCCl)c1Cl`, the Potency was 5.8 µM (active).

For the compound `COc1ccc2oc(=Nc3ccccc3)c(-c3nc4ccccc4[nH]3)cc2c1`, the Potency was 20.6 µM (active).

As for `Clc1ccccc1C1CC(c2ccccc2)=Nc2ccccc2N1` (stereo not given), the Potency result is “inactive”.

Turning to `CCOc1ccccc1NC(=O)Cn1nnc(C(=O)NCc2cccs2)c1N`, the Potency is 1.46 µM (active).
